Experimental data: PubChem BioAssay AID430 (Sanford-Burnham Center for Chemical Genomics, 2006)
Hit rate of the full screen: of about 63,000 compounds, about 1,100 (1.7%) were called active. This is one part of a sample in which actives are shown more often than they occur. Cut-off read from the data, not from the text of the source: active = cytotoxicity above about 50%; inactive = the rest. Entries with a potency or affinity are not part of this list.

Test: HPDE-C7 pancreatic duct cell viability loss – fluorescence, HTS (AID 430);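 note: cells exposed to compound for 48 hours before viability readout; 0% = vehicle and 100% = reference cytotoxic drug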
Settings: HPDE-C7 pancreatic duct cells viability, at 10 µM, active compounds read high

| SMILES | cytotoxicity |
| --- | --- |
| COc1ccc(OC)c(-c2cc(C(=O)Nc3c(C)nn(Cc4ccc(Cl)cc4)c3C)no2)c1 | 17.1% (inactive) |
| C[C@]12CC[C@@H]3c4ccc(O)cc4CC[C@H]3[C@@H]1CC[C@@H]2OC(=O)CCC(=O)O | 4.5% (inactive) |
| COCCCn1c(-c2ccsc2)nc2c1c(=O)[nH]c(=O)n2Cc1ccccc1 | -11% (inactive) |
| O=C(CSc1ncnc2c1oc1ccccc12)Nc1cccc(C(F)(F)F)c1 | 2.9% (inactive) |
| O=C(O)CCC(=O)Nc1ccccc1C(=O)NC1CCCCC1 | -16.8% (inactive) |
| O=C1c2ccccc2-c2ncnc3cccc1c23 | 0.7% (inactive) |
| CN(C)c1ccc(-c2nn3c(-c4ccccc4Cl)nnc3s2)cc1 | 63.8% (active) |
| Cc1cc(NC(=O)CCc2ccc(C)o2)no1 | -11.8% (inactive) |
| Cc1ccccc1CSc1ncc(C#N)c(N)n1 | -10.1% (inactive) |
| COCCOC(=O)c1[nH]c2c(c1C)C(=O)CC(c1ccc(F)cc1)C2 (stereo not drawn) | 4.9% (inactive) |
| CCCC(c1nnnn1C(C)(C)CC)N(Cc1ccco1)Cc1cc2ccc(OC)cc2[nH]c1=O (stereo not drawn) | 72.9% (active) |
| CCCN1CC23C=CC(O2)C(C(=O)O)C3C1=O (stereo not drawn) | -2.8% (inactive) |
| COc1ccc(C(=O)CCN2CCCCCC2)cc1 | 19.8% (inactive) |
| COc1ccc(S(=O)(=O)N(CC(=O)N2CCOCC2)c2cc(Cl)ccc2OC)cc1OC | -21.9% (inactive) |
| CCN(c1ccccc1)c1cc(C)nc2nc(C)nn12 | -20.9% (inactive) |
| N#CC1=C(SCC(=O)NC2CC2)NC(=O)C(C#N)C12CCCCC2 (stereo not drawn) | -13.2% (inactive) |
| COc1ccccc1NC(=O)c1ccc(Cl)c(S(=O)(=O)N2CCOCC2)c1 | -10.1% (inactive) |
| Cc1ccc2c(c1)c1c(n2CC(O)Cn2c(C)nc3ccccc32)/C(=N\O)CCC1 (stereo not drawn) | 113% (active) |
| Cc1ccsc1C1NC(=O)c2ccccc2N1 (stereo not drawn) | -19.5% (inactive) |
| COC(=O)c1[nH]c2c(c1C)C(=O)CC(c1cc(OC)ccc1OC)C2 (stereo not drawn) | 31.5% (inactive) |
| COCCn1c(C)cc(C(=O)COC(=O)CCc2ccc(S(=O)(=O)N3CCOCC3)cc2)c1C | -9.3% (inactive) |

| SMILES | cytotoxicity |
| --- | --- |
| COCCn1c(C(C)C)nc2oc3ccccc3c(=O)c2c1=O | -9.4% (inactive) |
| CCc1ccc2c(COC(=O)c3n[nH]c4ccccc34)cc(=O)oc2c1 | 8% (inactive) |
| CN(C(=O)C12CC3CC(CC(C3)C1)C2)C1CCS(=O)(=O)C1 (stereo not drawn) | -5.1% (inactive) |
| Cc1cc(C)nc(-n2nc(C)cc2NC(=O)CN2CCC(C)CC2)n1 | 0.1% (inactive) |
| COc1ccc([C@@H]2[C@H]3CN(C(C)=O)CC=C3C(C#N)=C(N)C2(C#N)C#N)c2ccccc12 | -8.9% (inactive) |
| COc1cccc(-c2nnc(NC(=O)c3ccccc3Br)o2)c1 | 22.6% (inactive) |
| CCC1C(O)=C(c2ccccn2)C(=N)N1c1ccccc1 (stereo not drawn) | 0.3% (inactive) |
| CCOc1ccc(C2CC(=O)NC(SCC(=O)OC)=C2C#N)cc1 (stereo not drawn) | 5.6% (inactive) |
| Cc1cc(C)c(C#N)c(SCC(=O)CC(=O)OC(C)C)n1 | 34.5% (inactive) |
| Cc1ccc2c(c1)c1c3n2CCN(C(=O)C2CC2)C3CCC1 (stereo not drawn) | -6.9% (inactive) |
| CCOC(=O)Cn1nc(-c2ccc(Cl)cc2)cc1N | 10.3% (inactive) |
| Cc1nn(C)c(C)c1S(=O)(=O)NC1CCCc2ccccc21 (stereo not drawn) | -10% (inactive) |
| CC(C)CC(=O)Nc1ccccc1N1CCCC1 | -9.5% (inactive) |
| COc1ccc(Cl)cc1NC(=O)Cn1c(=O)n2nc(C)nc2c2ccccc21 | 7.2% (inactive) |
| CC(=O)Nc1cccc(NC(=O)CSc2nnc(Cc3cccn3C)n2-c2ccc(F)cc2)c1 | -6.9% (inactive) |
| CCn1c2ccccc2c2nnc(SCC(=O)NC(C(=O)OC)C(C)C)nc21 (stereo not drawn) | 0.5% (inactive) |
| O=C(Nc1nnc(-c2cccs2)o1)c1cccc(Oc2ccccc2)c1 | 50.4% (active) |
| O=S(=O)(Nc1cccc(-c2cn3ccsc3n2)c1)c1ccc(F)cc1 | 33.8% (inactive) |
| OCCN1CCN(C(=S)c2ccc(Cl)cc2)CC1 | -26% (inactive) |
| COc1ccccc1N1CCN(c2cc(N3CCCC3)nc(C)n2)CC1 | 2.7% (inactive) |
| CCNC(=O)c1cc2c(=O)n3cccc(C)c3nc2n(CCc2ccccc2)c1=N | 61.3% (active) |

| SMILES | cytotoxicity |
| --- | --- |
| CC1CN(c2nc3ccccn3c(=O)c2/C=C(\C#N)S(=O)(=O)c2ccccc2)CC(C)O1 (stereo not drawn) | -12.3% (inactive) |
| O=C1CC(c2ccccc2)Sc2ccccc2N1 (stereo not drawn) | -15% (inactive) |
| O=C(Cc1ccc2c(c1)OCCO2)c1c(O)cc(O)cc1O | 60.9% (active) |
| C=C(C)CSc1nnc(-c2ccccc2)n1N | -23.4% (inactive) |
| CC1CCCCN1S(=O)(=O)c1coc(C(N)=O)c1 (stereo not drawn) | -2.9% (inactive) |
| Cc1nnc(C)n1/N=C/c1cc(Br)ccc1O | -12.5% (inactive) |
| CCOC(=O)CSC1=NC(=O)CS1 | -7% (inactive) |
| CS(=O)(=O)Nc1ccc(C(=O)NCCSCc2ccco2)cc1 | -13.9% (inactive) |
| CCNc1sc(C(=O)c2cccs2)c(N)c1-c1nc2ccccc2s1 | 73.7% (active) |
| O=S(=O)(c1ccc(F)c(Cl)c1)N1CCCC1 | 11.7% (inactive) |
| COc1cc(CO)cc(-c2cc(CO)cc(OC)c2OC)c1OC | 4% (inactive) |
| CCC(=O)Nc1nc2c(OC)ccc(C)c2s1 | 4% (inactive) |
| CCc1ccc(-c2nc(CN3CCC(C(=O)NCCN(CC)c4ccccc4)CC3)c(C)o2)cc1 | 47.3% (inactive) |
| CS(=O)(=O)N1CCC(C(=O)NCc2ccc(F)cc2Cl)CC1 | -2.6% (inactive) |
| CC(=O)c1sc(NC(=O)C2(F)C(F)(F)C(F)(F)C(F)(F)C(F)(F)C2(F)F)nc1C | 52.4% (active) |
| Cc1nnc(NC(=O)c2ccc(S(=O)(=O)N3CCCCCC3)cc2)o1 | 7.5% (inactive) |
| O=C(Nc1ccc(-c2nc3ccccc3o2)cc1)C1CCCO1 (stereo not drawn) | 2.5% (inactive) |
| CCOC(=O)N1CCN(C/C(C)=C/c2ccccc2)CC1 | -6% (inactive) |
| O=C(Cc1cn2ccsc2n1)Nc1nc2c(s1)CN(Cc1ccccc1)CC2 | -4.7% (inactive) |
| CCSc1nnc(NC(=O)CSc2nccn2-c2cc(C)cc(C)c2)s1 | -2.2% (inactive) |
| COC(=O)c1ccsc1NC(=O)c1ccc(Cl)s1 | -0.2% (inactive) |
